# MmCpn inh: inhibitors of Methanococcus maripaludis chaperonin TRiC (MmCpn). purified Mm-Cpn ATPase, ADP Transcreener TR-FRET. Potency, µM (series often up to 76.9 µM), usual class: inhibitors. actives 0.031% (n = 330,000); also: nearly all actives have a fitted effect of over 80% in size
#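 Purified archaeal Mm-CPN (25nM final) preincubated 10 min at 37degC with compound, then 10uM ATP for 30 min at 37degC; ADP measured by HTRF Transcreener TR-FRET; buffer 30 mM TRIS pH 7.4, 100mM KCl, 5mM MgCl2, 1mM DTT.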
# RXFP1 antagonist: antagonists of human relaxin receptor RXFP1; activity change, negative = inhibition, % at 57.5 µM; HEK293-RXFP1, relaxin-stimulated cAMP HTRF, 30 min; stronger effect = lower value; actives 0.59% (n = 350,000);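 active = activity change of -60% or lower, but not beyond a set lower limit; inconclusive = change between -60% and -40%, or beyond the set limit; inactive = change above -40%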
# Target sequence (Q9HBX9 whole entry, looked up): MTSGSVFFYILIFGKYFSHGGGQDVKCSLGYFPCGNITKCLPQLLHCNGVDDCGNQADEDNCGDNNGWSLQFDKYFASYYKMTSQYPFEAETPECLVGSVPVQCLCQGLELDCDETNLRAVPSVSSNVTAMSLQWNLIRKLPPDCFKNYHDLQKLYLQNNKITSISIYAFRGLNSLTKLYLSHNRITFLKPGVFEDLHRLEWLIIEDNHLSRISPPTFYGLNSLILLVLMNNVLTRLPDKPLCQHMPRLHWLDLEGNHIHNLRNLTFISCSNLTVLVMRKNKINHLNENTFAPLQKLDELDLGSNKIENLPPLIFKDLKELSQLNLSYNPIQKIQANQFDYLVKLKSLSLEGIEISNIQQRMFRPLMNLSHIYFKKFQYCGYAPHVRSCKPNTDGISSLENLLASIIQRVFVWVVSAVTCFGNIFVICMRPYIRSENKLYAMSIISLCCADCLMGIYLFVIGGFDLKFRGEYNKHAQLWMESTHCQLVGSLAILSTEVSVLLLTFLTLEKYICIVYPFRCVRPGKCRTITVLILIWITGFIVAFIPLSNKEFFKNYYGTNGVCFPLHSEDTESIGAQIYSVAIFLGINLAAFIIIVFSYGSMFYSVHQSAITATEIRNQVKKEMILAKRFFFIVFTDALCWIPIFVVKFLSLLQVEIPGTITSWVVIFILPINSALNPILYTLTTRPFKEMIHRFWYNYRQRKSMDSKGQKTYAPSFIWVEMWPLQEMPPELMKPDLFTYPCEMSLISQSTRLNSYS
# gsp agonist: activates gsp, the McCune-Albright syndrome mutation; actives 0.13% (n = 340,000); AID 624287; gsp mutant cells, cAMP HTRF, 30 min; Potency, µM (doses to about 76.9 µM), usual class: activators; active = well fitted activation curve with a large enough effect; inconclusive = small, poorly fitted or top-dose-only effect, or another doubt; inactive = no such curve, though single readings can be large or run the other way; cell line not stated here;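 also: phosphodiesterase inhibitor Ro 20-1724 added with compounds to block cAMP breakdown; nearly all actives have a fitted effect of over 60% in size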
#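 Cells in DMEM/10% FBS with G418 were pretreated with compounds in DMSO plus […] (300 uM stock) for 30 min at 37C. cAMP was measured by HTRF (cAMP-d2 plus anti-cAMP antibody-K) after 30 min at room temperature.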
# gsp antagonist: gsp mutant antagonism. gsp-mutant cells, cAMP HTRF, 30 min. actives 0.4% (n = 340,000). Potency, µM (titrated, usually from 76.9 µM), most hits filed as inhibitors. AID 624288; calls by dose curve; cell line not stated here;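 also: intracellular cAMP measured with PDE inhibitor Ro 20-1724 present during compound exposure; nearly all actives have a fitted effect of over 65% in size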
#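 HTRF cAMP measurement after 30 min RT detection following 30 min, 37C compound treatment alongside […] (added as 300 uM solution) in G418-selected cells seeded at 2000/well and grown 16–24 h.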
# RXFP1 ag: RXFP1 (human) receptor agonism; Potency, µM (doses to about 57.5 µM), actives largely listed as activators; Q9HBX9; HEK293T-RXFP1 cAMP TR-FRET, 30 min; response scale: percent of porcine relaxin response, buffer zero; AID 2676; actives 0.3% (n = 370,000); also: nearly all actives have a fitted effect of over 60% in size
#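 HEK293T cells stably expressing RXFP1 were pretreated with the PDE4 inhibitor Ro 20174, exposed to compounds for 30 min at 37C, lysed, and cAMP was read by TR-FRET. Data normalized to buffer (basal) and 29 nM porcine relaxin (100%).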
# CCT chaperon mod: cytosolic chaperonin activity modulation | activity change, % (concentration not given with the values), hits read low | actives 0.3% (n = 360,000) | purified chaperonin ATPase assay, HTRF ADP detection, 30 min; in the data active = activity change below about -30%
#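 TRiC at 40 or 20 nM final (batch-dependent) in 30 mM Tris pH 7.4, 100 mM KCl, 5 mM MgCl2, 1 mM DTT, with compound at single 76 uM and 10 uM ATP, 30 min at 37 deg C. ADP detected by HTRF Transcreener, 665/615 ratio.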
# A number is an active result; . = inactive; ? = inconclusive; / = not tested or not shown; [ ] = another dose, or the depositor's remark. Sampled rows, rich in hits. Any-hit rate of the full collection: about 1.2%. Unless noted, calls follow the shape of the dose curve; as a rule, active = well fitted curve in the direction sought with a large enough effect; inconclusive = small, poorly fitted or top-dose-only effect, or another doubt; inactive = no such curve, though single readings can be large; an effect the other way counts as inactive or inconclusive.
SMILES,MmCpn inh,RXFP1 antagonist,gsp agonist,gsp antagonist,RXFP1 ag,CCT chaperon mod
CC(=O)NS(=O)(=O)c1ccc(N=c2ssc3c2-c2cc(C)c(C)cc2NC3(C)C)cc1,.,.,.[15.4 µM],14µM,.,.
CC(=O)c1c(C)[nH]c(C(=O)COc2cc(C)ccc2C(C)C)c1C,.,.,.,11.2µM,.,.
N#Cc1c(N2CCSCC2)nsc1-c1ccccc1Cl,?,.,16µM,.,?,.
CCOC(=O)c1cc(OC(=O)c2cccc([N+](=O)[O-])c2)n(-c2ccccc2)n1,.,.,?,.,.,-34.9
COC(=O)C1=C(C)NC(=O)CC1c1cccc(Cl)c1Cl (stereo not given),.,/,.,.,.,-30
COC(=O)c1ccc(Nc2cc(C)nc3ccc(C)cc23)cc1,.,.,.[15.4 µM],.,.,-39
COc1cccc(NC(=O)CN(C)C(=O)CC2CCCC2)c1,/,.,.[15.4 µM],.,/,-34
COC(=O)c1ccc(COc2ccc(C(=O)c3ccccc3)cc2)o1,.,.,.,.,.,.
O=C1N=c2ccccc2=C1c1sc(=S)n(-c2ccc(O)cc2)c1O,.,.,.[15.4 µM],.,.,.
O=C(Cc1ccc(S(=O)(=O)N2CCOCC2)s1)N1CCN(c2cccc(C(F)(F)F)c2)CC1,.,.,.,?,.,.
CCCCCc1cc(=O)[nH]c(=S)[nH]1,.,.,.,.,.,.
Cc1cccc(N2CCN(C(=O)C3CCN(c4nnc(-n5cccc5)s4)CC3)CC2C)c1 (stereo not given),.,-68,.,28µM,.,.
Cc1ccccc1CS(=O)(=O)c1ncc(Cl)c(C(=O)Nc2nnc(C(C)C)s2)n1,/,?,/,/,.,/
CCC1CCCCN1CCCNC(=O)c1ccc2c(c1)sc1nc(-c3ccc(F)cc3)cn12 (stereo not given),/,.,/,/,.,/
COC(=O)c1ccc(NC(C)=O)cc1OC,/,.,/,/,/,/
Cc1cc(C)c(C)c(S(=O)(=O)N2CCN(c3ccccn3)CC2)c1C,.,.,.,.,.,.
CCOc1ccc(NC(=O)CSc2nnc3scc(-c4ccccc4)n23)cc1,/,.,/,/,.,/
CCOCCCNC(=O)c1cc2cc3cc(OC)ccc3nc2o1,.,.,.,.,.,.
CC(NC(=O)Cn1cnnn1)C12CC3CC(CC(C3)C1)C2 (stereo not given),.,.,.,.,.,-91
Cc1cc(OC(=O)c2ccccc2Cl)cc(=O)n1C,.,.,.,40µM,.,.
OCC1(Cc2ccc(F)cc2F)CCCN(Cc2ccc(Cl)cc2)C1 (stereo not given),.,-60.8,.,.,.,.
COc1ccccc1C(=O)COC(=O)c1cnc(C)cn1,.,.,.[15.4 µM],.,.,.
Cc1cc(C)c(S(=O)(=O)N2CCN(C(=O)c3c(C)nn(-c4ccccc4)c3Cl)CC2)c(C)c1,/,.,.,25µM,/,.
CCOC(=O)c1cc(S(=O)(=O)NCc2ccc(OC)cc2)[nH]n1,/,.,/,/,.,/
O=C(O)c1cc(-c2ccco2)nc2ccc(Br)cc12,.,.,?,.,12.6µM,.
SMILES,MmCpn inh,RXFP1 antagonist,gsp agonist,gsp antagonist,RXFP1 ag,CCT chaperon mod
Cc1ccccc1Oc1nnc(-c2cccs2)c2ccccc12,.,?,.[15.4 µM],25µM,.,.
CCOC(=O)Cn1nnc(-c2ccccc2)n1,.,.,.,.,.,.
CCNc1c([N+](=O)[O-])c(=O)n(CC)c2ccccc12,.,.,.,.,.,.
C/C(=N/NC(=O)c1ccncc1)C(=O)O,/,.,/,/,/,/
Cc1ccc(C)c(NC(=S)N(CCc2nc3cc(C)c(C)cc3[nH]2)Cc2cccnc2)c1,.,.,.,.,.,-57.7
CCN(CC)CCCNC(=O)c1nn(-c2ccc(OC)cc2OC)c(=O)c2ccccc12,.,.,.,.,.,.

# Screening data (PubChem BioAssay)
